# According to PubChem BioAssay AID1569 (National Center for Advancing Translational Sciences (NCATS), 2009):
# Records with an inconclusive call do not appear. Active and inactive are the calls of the source. The call rests on the fitted dose curve; in most records, active means well fitted inhibition curve with a large enough effect; inconclusive means small, poorly fitted or top-dose-only effect, or effect the other way, or another doubt; inactive means no such curve, though single readings can be large or run the other way.
# Assay: Confirmation Concentration-Response Assay for lipid storage modulators; further: nearly all actives have a fitted effect of over 80% in size
# Details: Drosophila S3 cells, lipid droplet BODIPY/CellTracker ratio, 18-24 h; series mostly up to 46.1 µM
# Text: NIH Molecular Libraries Probe Production Centers Network [MLPCN] NIH Chemical Genomics Center [NCGC] MLPCN Grant: 1 R03 MH085686-01 Assay Submitter (PI): Beller, Mathias; Max-Planck-Institut fur Biophysikalische Chemie NCGC Assay Overview: Storing lipids as a reservoir for energy or the anabolism of elementary metabolites is a common feature of probably all cells and is conserved from bacteria to humans. The universal cellular lipid storage organelle is the so-called lipid storage droplet (LD). Although ubiquitous, LDs share a simple structure composed of a hydrophobic core that harbors the storage lipids, which is shielded by a droplet-specific phospholipid monolayer to which proteins are attached. The current model of LD biogenesis involves an incorporation of the lipid core into the membrane leaflets of the endoplasmic reticulum (ER) followed by a subsequent budding-like maturation of a LD, which ultimately pinches off. Once released, LD volume can increase by localized lipogenesis or fusion of existing droplets. Storage lipids are re-mobilized enzymatically by lipase activity. Lipase regulation in the adipocyte is heavily studied and involves multiple components including catecholamine signaling, the LD-associated proteins Perilipin and comparative gene identification-58 (CGI-58) and at least two lipases named hormone sensitive lipase (HSL) and adipocyte triglyceride lipase (ATGL). LD regulation outside of the adipocyte is poorly understood and only few components are known. However, there is an urgent need to learn more about ectopic fat depots as mislocalized storage of lipids, for example in the liver or muscle, is an eminent health problem associated with insulin resistance or the metabolic syndrome. We developed a laser-scanning cytometer assay to enable 1,536-well screening and combined the results of the small molecules screen with an RNAi database based on lipid storage. Exo1 identified in the primary screen (AID 1519) and several analogs were measured in the lipid storage assay as 24-point concentration-response curves to confirm potency and SAR.
# We dispensed 4 uL of cells at 1.25 x 10^6 cells/mL into LoBase Aurora COC 1,536-well plates (black walled, clear bottom) with a bottle-valve solenoid-based dispenser (Aurora) to obtain 5,000 cells/well. Triacsin C (Sigma-Aldrich T-4540), an inhibitor of long-chain fatty acyl CoA synthetase that blocks synthesis of triglycerides, was used as a positive control for lipid under-storage. A total of 23 nL of compound solution of different concentrations were transferred to the assay plates using a Kalypsys pin tool equipped with a 1,536-pin array containing 10-nL slotted pins (FP1S10, 0.457-mm diameter, 50.8 mm long; V&P Scientific). One microliter of oleic acid (400 uM) was added, and the plate was lidded with stainless steel rubber gasket lined lids containing pinholes. After 18-24 h incubation at 24 degree Celsius and 95% humidity, 4 uL of the dyes BODIPY 493/503 (Molecular Probes) and the Cell Tracker Red CMTPX dye (Molecular Probes) were added to the wells to stain lipid droplets and enumerate cell number, respectively. Fluorescence was detected by excitation of the fluorophores with a 488-nm laser on an Acumen Explorer (TTP Lab Tech). The total intensity in channel 1 (500-530 nm) reflected lipid droplet accumulation. Cells were detected using channel 3 (575- 640 nm) with 5-um width and 100-um depth filters. The ratio of the total intensity in PMT channel 1 over total intensity of channel 3 was also calculated. Percent activity was computed relative to an internal control (100% inhibited lipid droplet deposition due to the presence of 20 uM Triacsin C), which was added to 32 wells/plate.
# Potency means the concentration at half of the fitted maximal effect.
row,SMILES,Potency
1,COc1ccc(/C=C(\NC(=O)c2cccs2)C(=O)Nc2ccc(C)cc2)cc1OC,0.141 µM (active)
2,COc1ccc(CCCc2nnc(SCC(=O)Nc3nc(C)cs3)n2C)cc1C,1.41 µM (active)
3,CCN1CCN(Cc2ccc(NC(=O)c3ccc(C)c(NC(=O)c4c[nH]c5cc(C(F)(F)F)ccc5c4=O)c3)cc2C(F)(F)F)CC1,8.88 µM (active)
4,COc1ccc(Cl)cc1NC(=O)CN(C)C(=O)CCCc1c[nH]c2ccccc12,22.3 µM (active)
5,COC(=O)c1ccc(C(=O)NC2CCCc3c2cnn3-c2ccccc2F)nc1 (stereo not given),0.177 µM (active)
6,Cc1ccccc1NC(=O)NC1(C(=O)N2CCC(O)CC2)CCCCC1,inactive
7,CCOc1ccc(CCNC(=O)c2cc3sccc3n2CC)cc1OCC,0.199 µM (active)
8,CC(C)OC(=O)c1cc2c(ccn2C)n1CC(=O)N(Cc1ccccc1)c1ccccc1,1.77 µM (active)
9,CCC(C)(C)NC(=O)C(c1ccc(OC)cc1)N(CCOC)C(=O)CCC(=O)Nc1nccs1 (stereo not given),19.9 µM (active)
10,COC(=O)c1ccccc1NC(=O)c1ccc(C#N)cc1,1.12 µM [activator] (active)
11,CN1CCN(C(=O)C2(NC(=O)NCc3ccccc3)CCCCC2)CC1,inactive
12,CCOc1ccc(CCNC(=O)COC(=O)c2ccc(OC(C)C)cc2)cc1OCC,0.158 µM (active)
13,N#Cc1ccsc1NC(=O)CN1CCN(S(=O)(=O)c2cc(Cl)ccc2Cl)CC1,2.5 µM (active)
14,O=C(NCC1(N2CCOCC2)CCCCC1)c1ccc(S(=O)(=O)Nc2ccccc2F)cc1,3.97 µM (active)
15,CCOc1ccc(CCNC(=O)COC(=O)CCc2cc(OC)c(OC)c(OC)c2)cc1OCC,inactive
16,CCCCCCCCCCCCCCCC[n+]1cccc2ccccc21,1.22 µM (active)
17,COc1cccc(C(=O)O[C@@H]2[C@H](Cc3ccccc3)NS(=O)(=O)[C@H]3C[C@@H]4C=C[C@]23O4)c1,11.2 µM (active)
18,CCCCCCCCn1c(=O)c(C(=O)OC)c(N)c2ccccc21,7.91 µM (active)
19,O=C(NCc1cccnc1)Nc1cc(Cl)cc(Cl)c1,inactive
20,CCOc1ccc(CCNC(=O)Cn2cccc2C(=O)c2ccccc2C)cc1OCC,4.99 µM (active)

row,SMILES,Potency
1,CCC(C)(C)NC(=O)C(c1cccn1C)N(Cc1ccc(OC)cc1)C(=O)Cn1nnc2ccccc21 (stereo not given),2.5 µM (active)
2,COc1ccc(CCNC(=O)COc2ccc(S(=O)(=O)NC3CCCCC3)cc2Cl)cc1OC,3.97 µM (active)
3,Cc1cccc(OCc2nnc(SCC(=O)N3c4ccccc4CC3C)n2C)c1C (stereo not given),6.28 µM (active)
4,COc1c(C)cc(C(=O)C2CCCN(C(=O)c3ccc4[nH]ccc4c3)C2)cc1C (stereo not given),17.3 µM (active)
5,COc1ccc(CC(=O)NCCc2ccc(OC)c(OC)c2)cc1,inactive
6,Cc1ccccc1-n1ncc(C(C)NC(=O)c2ccco2)c1C (stereo not given),0.396 µM (active)
7,CSCCC(NS(=O)(=O)c1ccc2c(c1)OCCO2)C(=O)N(C)Cc1ccc(C)cc1 (stereo not given),inactive
8,Cc1cccc(NC(=O)CNC(=O)C23CC4CC(CC(Cl)(C4)C2)C3)n1,3.15 µM (active)
9,COc1ccc2oc(C(=O)OCC(=O)NCCc3ccc(S(N)(=O)=O)cc3)c(C)c2c1,4.99 µM (active)
10,O=C1c2ccccc2C(=O)c2c(Nc3ccc(CCO)cc3)ccc(O)c21,25 µM (active)
11,O=C(NCc1ccccc1)NC1(C(=O)N2CCCC2)CCCCC1,inactive
12,COc1ccc(C)cc1NC(=O)C1CCN(S(=O)(=O)c2cccc3cccnc23)CC1,15.8 µM (active)
13,COc1cccc(C(=O)O[C@H]2[C@H](C)NS(=O)(=O)[C@H]3C[C@@H]4C=C[C@]23O4)c1,inactive
14,Cc1cc(C(=O)O[C@H]2[C@H](C)NS(=O)(=O)[C@H]3C[C@@H]4C=C[C@]23O4)cc([N+](=O)[O-])c1,inactive
15,COc1ccc(CCNC(=O)CCCn2nc(C)n3ccnc3c2=O)cc1OC,inactive
16,OC1(c2cccc(C(F)(F)F)c2)CCN(c2ncnc3c2[nH]c2ccc(F)cc23)CC1,7.91 µM (active)
17,COc1cc2c(cc1NC(=S)NC(=O)c1c(OC)cccc1OC)oc1ccccc12,2.17 µM (active)
18,CC(=O)c1cc(-c2ccccc2)n(CC(=O)N2CCC(C)CC2)c1C,1.58 µM (active)
19,CCOC(=O)c1c(C)[nH]c(C(=O)OCC(=O)NCCc2ccc(OCC)c(OCC)c2)c1C,0.888 µM (active)
20,Cc1ccc(NC(=O)CNC(=O)CC23CC4CC(CC(C4)C2)C3)c(O)c1,2.23 µM (active)
